Laboratory results from ChEMBL document CHEMBL2218924, “A broad activity screen in support of a chemogenomic map for kinase signalling research and drug discovery” (Biochem J, 2013).

Experiments:
[1] = biological target: T1, Muscle, skeletal receptor tyrosine-protein kinase (Homo sapiens) (UniProt O15146); details: at 1 µM
T1 sequence (whole entry): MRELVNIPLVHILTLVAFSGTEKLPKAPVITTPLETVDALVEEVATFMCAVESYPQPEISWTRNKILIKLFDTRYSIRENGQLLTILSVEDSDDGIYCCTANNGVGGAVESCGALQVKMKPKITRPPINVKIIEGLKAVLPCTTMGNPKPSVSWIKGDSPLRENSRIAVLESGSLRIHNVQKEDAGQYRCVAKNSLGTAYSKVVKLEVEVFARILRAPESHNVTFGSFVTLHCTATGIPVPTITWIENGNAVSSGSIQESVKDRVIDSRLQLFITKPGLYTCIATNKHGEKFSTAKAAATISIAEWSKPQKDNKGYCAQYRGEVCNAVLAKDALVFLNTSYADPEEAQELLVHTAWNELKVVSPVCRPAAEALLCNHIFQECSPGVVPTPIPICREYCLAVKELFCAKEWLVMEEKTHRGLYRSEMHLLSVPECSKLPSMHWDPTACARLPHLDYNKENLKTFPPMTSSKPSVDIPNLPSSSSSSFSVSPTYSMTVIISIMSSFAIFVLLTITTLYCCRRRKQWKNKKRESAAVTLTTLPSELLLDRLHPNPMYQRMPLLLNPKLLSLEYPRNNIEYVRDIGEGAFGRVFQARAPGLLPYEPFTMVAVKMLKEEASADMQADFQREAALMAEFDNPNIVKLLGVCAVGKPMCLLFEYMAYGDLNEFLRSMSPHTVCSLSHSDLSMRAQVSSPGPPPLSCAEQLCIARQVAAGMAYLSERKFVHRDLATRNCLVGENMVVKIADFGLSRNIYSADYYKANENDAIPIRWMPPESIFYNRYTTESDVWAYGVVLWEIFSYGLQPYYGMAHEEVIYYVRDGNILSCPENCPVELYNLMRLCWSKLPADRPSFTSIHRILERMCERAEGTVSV

[2] = biological target: T1, Muscle, skeletal receptor tyrosine-protein kinase (Homo sapiens); details: at 10 µM
[3] = biological target: T2, Serine/threonine-protein kinase Nek11 (Homo sapiens) (UniProt Q8NG66); details: at 1 µM
T2 sequence (whole entry): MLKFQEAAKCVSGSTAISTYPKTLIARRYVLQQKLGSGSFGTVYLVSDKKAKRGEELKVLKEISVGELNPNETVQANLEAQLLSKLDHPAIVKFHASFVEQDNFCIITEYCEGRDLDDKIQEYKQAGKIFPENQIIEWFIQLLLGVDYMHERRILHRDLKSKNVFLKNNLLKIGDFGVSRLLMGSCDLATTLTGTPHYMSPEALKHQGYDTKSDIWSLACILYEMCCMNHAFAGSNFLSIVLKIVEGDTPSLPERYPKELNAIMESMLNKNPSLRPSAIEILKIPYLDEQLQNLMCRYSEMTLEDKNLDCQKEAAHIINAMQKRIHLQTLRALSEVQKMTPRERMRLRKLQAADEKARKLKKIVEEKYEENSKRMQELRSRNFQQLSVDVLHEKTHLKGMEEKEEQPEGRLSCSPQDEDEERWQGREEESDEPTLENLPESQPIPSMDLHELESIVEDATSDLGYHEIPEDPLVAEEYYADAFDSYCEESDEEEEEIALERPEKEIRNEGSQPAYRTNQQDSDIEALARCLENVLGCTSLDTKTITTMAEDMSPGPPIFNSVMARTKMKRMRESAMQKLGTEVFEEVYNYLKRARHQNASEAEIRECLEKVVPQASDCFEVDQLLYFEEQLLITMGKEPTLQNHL

[4] = biological target: T2, Serine/threonine-protein kinase Nek11 (Homo sapiens); details: at 10 µM
[5] = biological target: T3, Serine/threonine-protein kinase Nek2 (Homo sapiens) (UniProt P51955); details: at 1 µM
T3 sequence (whole entry): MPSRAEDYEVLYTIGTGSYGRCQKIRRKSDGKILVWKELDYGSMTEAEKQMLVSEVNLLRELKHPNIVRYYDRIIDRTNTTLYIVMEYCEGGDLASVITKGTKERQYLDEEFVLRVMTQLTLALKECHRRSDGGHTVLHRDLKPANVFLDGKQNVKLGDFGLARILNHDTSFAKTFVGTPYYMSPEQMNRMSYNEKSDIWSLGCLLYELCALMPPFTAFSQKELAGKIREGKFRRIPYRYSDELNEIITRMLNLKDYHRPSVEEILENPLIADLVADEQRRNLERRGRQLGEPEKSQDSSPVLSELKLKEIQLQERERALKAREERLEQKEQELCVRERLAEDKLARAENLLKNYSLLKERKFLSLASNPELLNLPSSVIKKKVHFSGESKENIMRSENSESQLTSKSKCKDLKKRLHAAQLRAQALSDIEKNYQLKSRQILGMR

[6] = biological target: T3, Serine/threonine-protein kinase Nek2 (Homo sapiens); details: at 10 µM
[7] = biological target: T4, Serine/threonine-protein kinase Nek3 (Homo sapiens) (UniProt P51956); details: at 1 µM
T4 sequence (whole entry): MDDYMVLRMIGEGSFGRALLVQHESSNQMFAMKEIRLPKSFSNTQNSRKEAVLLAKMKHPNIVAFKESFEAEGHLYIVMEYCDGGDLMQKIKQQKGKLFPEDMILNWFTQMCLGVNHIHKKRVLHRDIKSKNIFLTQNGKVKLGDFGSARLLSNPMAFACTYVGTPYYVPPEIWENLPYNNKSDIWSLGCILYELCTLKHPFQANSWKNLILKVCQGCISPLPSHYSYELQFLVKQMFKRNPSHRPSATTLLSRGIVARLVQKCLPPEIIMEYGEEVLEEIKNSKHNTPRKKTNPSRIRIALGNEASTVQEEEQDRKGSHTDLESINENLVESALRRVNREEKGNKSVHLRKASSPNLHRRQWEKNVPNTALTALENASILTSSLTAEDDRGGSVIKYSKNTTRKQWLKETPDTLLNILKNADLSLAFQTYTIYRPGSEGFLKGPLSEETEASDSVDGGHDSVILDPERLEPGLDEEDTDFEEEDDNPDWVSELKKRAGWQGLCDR

[8] = biological target: T4, Serine/threonine-protein kinase Nek3 (Homo sapiens); details: at 10 µM
[9] = biological target: Serine/threonine-protein kinase tousled-like 2 (Homo sapiens) (UniProt Q86UE8); details: at 1 µM
Chain of Serine/threonine-protein kinase tousled-like 2 (Homo sapiens) (Q86UE8 whole entry, looked up): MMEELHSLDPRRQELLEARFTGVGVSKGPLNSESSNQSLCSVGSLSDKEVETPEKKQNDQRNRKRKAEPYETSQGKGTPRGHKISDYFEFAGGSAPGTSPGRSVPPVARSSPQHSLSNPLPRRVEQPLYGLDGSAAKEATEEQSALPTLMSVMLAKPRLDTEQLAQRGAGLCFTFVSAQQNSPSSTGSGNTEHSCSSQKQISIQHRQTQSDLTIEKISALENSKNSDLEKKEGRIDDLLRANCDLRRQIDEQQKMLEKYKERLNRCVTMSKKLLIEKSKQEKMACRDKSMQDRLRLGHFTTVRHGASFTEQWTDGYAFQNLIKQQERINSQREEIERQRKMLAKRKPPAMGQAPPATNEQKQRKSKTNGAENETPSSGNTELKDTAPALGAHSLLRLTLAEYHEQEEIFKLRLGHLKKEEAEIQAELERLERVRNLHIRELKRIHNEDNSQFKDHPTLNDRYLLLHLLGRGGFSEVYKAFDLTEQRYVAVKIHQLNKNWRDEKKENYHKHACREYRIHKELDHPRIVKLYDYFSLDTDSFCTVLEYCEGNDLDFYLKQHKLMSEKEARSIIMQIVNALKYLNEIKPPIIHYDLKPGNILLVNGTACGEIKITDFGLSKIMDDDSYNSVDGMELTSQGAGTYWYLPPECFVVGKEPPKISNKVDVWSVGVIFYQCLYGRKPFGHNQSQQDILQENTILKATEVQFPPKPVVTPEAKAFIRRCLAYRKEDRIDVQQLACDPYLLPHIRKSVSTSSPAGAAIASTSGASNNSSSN

[10] = biological target: Serine/threonine-protein kinase tousled-like 2 (Homo sapiens) (UniProt Q86UE8); details: at 10 µM

Row | Compound | residual activity [1] [%] | residual activity [2] [%] | residual activity [3] [%] | residual activity [4] [%] | residual activity [5] [%] | residual activity [6] [%] | residual activity [7] [%] | residual activity [8] [%] | residual activity [9] [%] | residual activity [10] [%]
1 | CN(C)S(=O)(=O)c1ccc2c(c1)/C(=C/c1cc3c([nH]1)CCCC3)C(=O)N2 | 53 | 47 | 47 | 63 | 97 | 100 | 88 | 94 | 98 | 95
2 | O=C(CCCc1ccc(-c2ccccc2F)cc1)Nc1ccc(O)cc1 | 96 | 84 | 67 | 60 |  | 106 | 89 | 103 | 103 | 95
3 | Cn1sc(=O)n(Cc2ccccc2)c1=O | 73 | 86 | 43 | 62 | 95 | 87 | 83 | 97 | 84 | 80
4 | O=C1Cc2c([nH]c3ccc([N+](=O)[O-])cc23)-c2ccccc2N1 | 70 | 72 | 74 | 79 |  |  |  |  |  | 
5 | CC(C)(C)n1nc(Cc2cccc3ccccc23)c2c(N)ncnc21 | 121 | 76 | 91 | 82 | 78 | 97 | 108 | 105 | 104 | 97
6 | COc1ccc(Cl)cc1NC(=O)Nc1cc(C)nc2ccccc12 | 97 | 71 | 79 | 93 | 78 | 86 |  |  | 97 | 95
7 | O=C1C(Cl)=C(N2C(=O)CCC2=O)C(=O)c2ccccc21 | 76 | 84 | 41 | 33 | 93 | 89 | 74 | 87 | 94 | 95
8 | CCCCc1c(-c2ccc(O)cc2)[nH]c2nccnc12 | 81 | 62 | 80 | 88 |  |  | 88 | 79 | 91 | 80
9 | O=C(c1cc2cc(O)ccc2[nH]1)c1cc2cc(O)ccc2[nH]1 | 43 | 4 | 54 | 38 | 77 | 73 | 111 | 72 | 81 | 32
10 | CC(C)[C@H](CO)Nc1nc(Nc2cc(N)cc(Cl)c2)c2ncn(C(C)C)c2n1 | 62 | 10 | 84 | 48 |  | 76 | 85 | 70 | 95 | 73
11 | CCN1/C(=C/C(C)=O)Sc2ccc(OC)cc21 | 82 | 75 | 49 | 60 |  |  |  |  |  | 
12 | COc1ccc2c(c1)c(C1=C(c3c[nH]c4ccccc34)C(=O)NC1=O)cn2CCCN(C)C | 96 | 65 | 50 | 48 | 76 |  |  |  | 21 | 2
13 | CSc1nc(-c2ccc(F)cc2)c(-c2ccnc(NC(C)c3ccccc3)c2)[nH]1 (configuration not stated) | 98 | 81 | 83 | 54 | 99 | 102 | 95 | 90 |  | 
14 | CCN(CC)CCNC(=O)c1c(C)[nH]c(/C=C2\C(=O)Nc3ccc(Cl)cc32)c1C | 3 | 0 | 80 | 31 | 67 | 18 |  |  | 69 | 14
15 | CCCC(=O)Oc1ccc2[nH]c(C(=O)c3cc4ccccc4[nH]3)cc2c1 | 95 | 76 | 75 | 89 | 71 | 103 | 98 | 79 | 100 | 90
16 | NC(=O)Nc1sc(-c2ccc(F)cc2)cc1C(N)=O | 62 | 15 | 25 | 5 | 87 | 58 | 69 | 48 | 72 | 27
17 | CCCCc1c(-c2ccc(OC)cc2)[nH]c2nccnc12 | 88 | 87 | 80 | 81 |  | 83 | 87 |  | 87 | 86
18 | O=C1Nc2ccccc2/C1=C\c1c(Cl)[nH]c2ccccc12 | 78 | 70 | 64 | 29 |  | 77 | 82 |  |  | 76
19 | Nc1n[nH]c2nc3ccccc3nc12 | 76 | 87 | 70 | 80 | 115 | 81 | 80 | 83 | 91 | 81
20 | O=C1NC(=O)c2c1c1c3ccccc3[nH]c1n1cncc21 | 72 | 55 | 36 | 34 | 77 | 63 | 77 | 86 | 74 | 58
21 | O=C1Nc2ccc(Cl)cc2/C1=C/c1cc(Cl)c(O)c(Cl)c1 | 81 | 23 | 52 | 65 | 88 | 89 | 115 | 84 |  | 87
22 | CC(C)c1nn(-c2c(Cl)cccc2Cl)c2nc(Cc3ccc(OCCO)cc3)[nH]c(=O)c12 | 96 | 87 | 63 | 70 | 90 | 87 | 86 | 89 | 80 | 37
23 | O=S(=O)(NCCNC/C=C/c1ccc(Br)cc1)c1cccc2cnccc12 | 81 | 76 | 69 | 69 |  |  |  |  |  | 
24 | COc1cc2nccc(Oc3ccc(NC(=S)NC(=O)c4ccccc4C)cc3)c2cc1OC | 81 | 56 | 99 | 87 | 78 | 82 |  | 60 | 101 | 85
